This is a sample that favours compounds with a hit; in the whole collection about 0.93% have one here.
TexasRed fluor: counter-screen for TRb-SRC2 inhibitors: fluorescence interference. TRb/SRC2 Texas Red total fluorescence interference. Potency, µM (highest dose often 106 µM). 280,000 compounds, 0.29% hits; active = well fitted curve in either direction with a large enough effect; inconclusive = small, poorly fitted or top-dose-only effect
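Human TRb ligand-binding domain at 0.6 uM with 20 nM Texas Red SRC2 peptide in Tris buffer containing 1 uM T3 and 5% DMSO, incubated with compound 5 h at ambient temperature. Total fluorescence (555/632 nm) calculated as parallel + 2 × perpendicular.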
Coupling enz: coupling enzyme interference in Giardia aldolase counter-screen | 290,000 compounds, 0.67% hits | activity change, negative = inhibition, % at 58.2 µM, hits read low | coupling enzyme system counterscreen, AmpLite Red fluorescence; in the data active = activity change below about -30%
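Counterscreen lacking aldolase: glyceraldehyde-3-phosphate coupling-enzyme reagent preincubated 10 min at RT with compound (at 57.5 uM final), then substrate/coupling system with AmpLite Red added; fluorescence read at 525/598 nm after 20 min RT.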
TRb-SRC2 inh: TRbeta-SRC2 interaction inhibition; TRbeta-SRC2 peptide binding, fluorescence polarization; receptor liganded with 1 µM T3; Potency, µM (top dose mostly 106 µM), actives largely listed as inhibitors; 280,000 compounds, 0.065% hits; AID 1469; active = well fitted inhibition curve with a large enough effect; inconclusive = small, poorly fitted or top-dose-only effect, or effect the other way; also: nearly all actives have a fitted effect of over 50% in size
Target sequence (P10828 whole entry, looked up): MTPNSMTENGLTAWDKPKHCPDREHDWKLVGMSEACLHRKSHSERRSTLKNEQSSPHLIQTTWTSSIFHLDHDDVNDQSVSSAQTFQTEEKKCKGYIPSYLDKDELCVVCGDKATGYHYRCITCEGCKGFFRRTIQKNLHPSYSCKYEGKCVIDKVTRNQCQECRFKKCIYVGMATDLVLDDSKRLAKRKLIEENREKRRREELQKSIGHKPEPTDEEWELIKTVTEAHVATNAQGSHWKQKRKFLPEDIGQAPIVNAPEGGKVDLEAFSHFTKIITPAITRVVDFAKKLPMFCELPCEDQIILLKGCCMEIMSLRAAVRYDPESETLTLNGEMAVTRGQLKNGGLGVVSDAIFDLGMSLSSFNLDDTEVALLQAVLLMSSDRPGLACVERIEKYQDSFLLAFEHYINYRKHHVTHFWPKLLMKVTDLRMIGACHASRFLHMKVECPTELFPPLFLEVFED
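A fluorescence polarization screen tested compounds at multiple concentrations against complex formation between 0.6 uM TRb ligand-binding domain and 20 nM Texas Red SRC2 peptide, with 1 uM T3 present; readout after 5 hr.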
GoLoco inh red: RGS12 GoLoco-Gai1 interaction inhibition | Gai1:RGS12 GoLoco peptide FP, rhodamine, 10 min | Potency, µM (doses to about 61.6 µM), most hits filed as inhibitors | P63096 | 230,000 compounds, 0.44% hits; active = well fitted inhibition curve with a large enough effect, not every such curve was filed as active; inactive = no such curve, though single readings can be large or run the other way; also: nearly all actives have a fitted effect of over 30% in size
Of the large screens only hits and unclear results are named; the others gave an inactive call; ! = a repeat was not active; [ ] = dose if it differs, or a comment.

Cc1cccc(N2C(=O)NC(=O)/C(=C\C=C\c3ccco3)C2=O)c1	none
CCOP(N)(=O)Oc1ccc(SC)c(C)c1 (stereo not given)	none (no result: Coupling enz, GoLoco inh red)
CNC(=O)Oc1ccc(N(C)C)c(C)c1	none (no result: Coupling enz, GoLoco inh red)
CC1(C)N(O)C(c2ccc(C(=O)O)cc2)=[N+]([O-])C1(C)C	Coupling enz -51
O=C1C(=O)c2cccc3cccc1c23	none
ClC1=C(Cl)C2(Cl)C3C(Cl)C=CC3C1(Cl)C2(Cl)Cl (stereo not given)	GoLoco inh red 20µM!
N[C@H](Cc1ccc2oc3cc(=O)c4ccccc4c-3nc2c1)C(=O)O	GoLoco inh red 3.5µM (no result: TexasRed fluor, Coupling enz, TRb-SRC2 inh)
[CH3][Hg][Cl]	GoLoco inh red 25µM (no result: Coupling enz)
CNc1cnn(-c2cccc(C(F)(F)F)c2)c(=O)c1Cl	none (no result: Coupling enz, GoLoco inh red)
CN1CC[C@@]2(C)c3cc(OC(=O)Nc4ccccc4)ccc3N(C)[C@@H]12	none (no result: Coupling enz)
NC(=O)c1ccc(N=Nc2c(O)[nH]c(=O)[nH]c2=O)cc1	none
CC1COC2=C1C(=O)C(=O)c1c2ccc2c1CCCC2(C)C (stereo not given)	Coupling enz -36
C[C@]12CC[C@@H]3c4ccc(O)c(O)c4CC[C@H]3[C@@H]1CC[C@@H]2O	Coupling enz -47
COc1cc(N2CCOCC2)ccc1C=C1C(=O)NC(=O)NC1=O	TexasRed fluor 32µM[quencher]
O=C1c2cccc3cccc(c23)C(=O)N1/N=C/c1c(O)n(-c2ccccc2)c(=O)[nH]c1=O	GoLoco inh red 16µM
O=C1c2ccccc2C(=O)C1C(=O)C(c1ccccc1)c1ccc(Cl)cc1 (stereo not given)	none (no result: Coupling enz, GoLoco inh red)
O=[As](O)(O)O	none (no result: Coupling enz, GoLoco inh red)
Cc1cc(C2CC2)nc(Nc2ccccc2)n1	none (no result: Coupling enz, GoLoco inh red)
NNc1n[nH]c(=S)n1N	Coupling enz -62
Nc1ccc([N+](=O)[O-])cc1Cl	none (no result: Coupling enz, GoLoco inh red)
FC(F)(F)c1ccc(OCCCOc2c(Cl)cc(OCC=C(Cl)Cl)cc2Cl)nc1	none (no result: Coupling enz, GoLoco inh red)
O=c1c2ccccc2[se]n1-c1ccccc1	GoLoco inh red 2.8µM!
C=CC(=O)OCC(CC)(COC(=O)C=C)COC(=O)C=C	none (no result: Coupling enz, GoLoco inh red)
O=C(N=Nc1c(O)[nH]c(=O)[nH]c1=O)C1COc2cc3ccccc3cc2O1 (stereo not given)	Coupling enz -30
CCCCC/C=C\C/C=C\C/C=C\C/C=C\CCCC(=O)NCCc1ccc(O)c(O)c1	none
O=C(O)c1ccc(-c2ccc3cc(C45CC6CC(CC(C6)C4)C5)c(O)cc3c2)cc1	TexasRed fluor inconclusive, TRb-SRC2 inh inconclusive (no result: GoLoco inh red)
ClC1=C(Cl)[C@]2(Cl)[C@H]3[C@H]([C@@H]4C=C[C@H]3C4)[C@]1(Cl)C2(Cl)Cl	none (no result: Coupling enz, GoLoco inh red)
C/C(=N\Nc1ccccc1)c1c(O)n(-c2ccccc2)c(=O)[nH]c1=O	none
Oc1ccc(C(c2ccc(O)cc2)(C(F)(F)F)C(F)(F)F)cc1	none (no result: Coupling enz, GoLoco inh red)
CC(C)N1C(=O)CC2(CC[N+](C)(CCOC(=O)C(O)(c3ccccc3)c3ccccc3)CC2)C1=O (stereo not given)	GoLoco inh red 16µM
CC(C)[C@@H](Nc1ccc(C(F)(F)F)cc1Cl)C(=O)OC(C#N)c1cccc(Oc2ccccc2)c1 (stereo not given in full)	none (no result: Coupling enz, GoLoco inh red)
CC[C@@H](CO)NC(=O)[C@@H]1C=C2c3cccc4c3c(cn4C)C[C@H]2N(C)C1	TexasRed fluor inconclusive, Coupling enz -56!, TRb-SRC2 inh inconclusive
CCOc1ccc(-c2nc3cc(NC(=O)COc4cccc(C)c4)ccc3o2)cc1	TexasRed fluor 14µM[quencher], TRb-SRC2 inh inconclusive (no result: Coupling enz, GoLoco inh red)
CCOS(=O)(=O)OCC	none (no result: Coupling enz, GoLoco inh red)
Nc1cncc(C(=O)O)c1	Coupling enz -31!
O=C1C(=O)c2ccccc2-c2ccccc21	Coupling enz -82, TRb-SRC2 inh inconclusive
CCC(CO)NC(=O)C1C=C2c3cccc4[nH]cc(c34)CC2N(C)C1 (stereo not given)	none
CCOc1ccc(N=C2SCCCN2C)cc1	GoLoco inh red 18µM
CCOC(=O)COc1cc(-c2nn(C)c(OC(F)F)c2Cl)c(F)cc1Cl	none (no result: Coupling enz, GoLoco inh red)
CC(C)CCNC(=O)c1c(N)n(Cc2ccc3c(c2)OCO3)c2nc3ccccc3nc12	Coupling enz -33, TRb-SRC2 inh inconclusive
COC(=O)CC1=C(C(=O)OC)C2(C(=O)Nc3c(C)cccc32)C(C#N)=C(N)O1 (stereo not given)	Coupling enz -38
C=CC1(C)OC(=O)N(c2cc(Cl)cc(Cl)c2)C1=O (stereo not given)	none (no result: Coupling enz, GoLoco inh red)
CCN(CC)S(=O)(=O)c1ccc(N=Cc2c(O)n(-c3ccccc3)c(=O)[nH]c2=O)cc1	none
C[C@]12CC[C@H]3[C@@H](CCC4=CC(=O)CC[C@@H]43)[C@@H]1CC[C@@H]2O	TexasRed fluor inconclusive
C=CCC1=C(C)[C@@H](OC(=O)[C@@H]2[C@@H](C=C(C)C)C2(C)C)CC1=O	none (no result: Coupling enz, GoLoco inh red)
Cc1cccc(N2C(=O)NC(=O)/C(=C/c3ccc([N+](=O)[O-])o3)C2=O)c1	Coupling enz -36
CCOC(=O)C(C)OC(=O)c1cc(Oc2ccc(C(F)(F)F)cc2Cl)ccc1[N+](=O)[O-] (stereo not given)	none (no result: Coupling enz, GoLoco inh red)
CCCCc1ccc(C(=O)O)nc1	Coupling enz -67!
CC(Oc1ccc(Cl)cc1Cl)C(=O)O (stereo not given)	none (no result: Coupling enz, GoLoco inh red)
CC(C)(C)C(=O)[C@H](Oc1ccc(Cl)cc1)n1cncn1	none (no result: Coupling enz, GoLoco inh red)
O=c1c2ccccc2nc(-c2ccccc2)n1-c1ccccc1	none
CC[n+]1c(SC)ccc2cc(OC)ccc21	GoLoco inh red 10µM
CCOS(C)(=O)=O	GoLoco inh red 22µM (no result: Coupling enz)
CC(C)CNC(=O)c1c(N)n(Cc2ccc3c(c2)OCO3)c2nc3ccccc3nc12	Coupling enz -51
CC(=O)N1CCN(Cc2ccc(Cl)nc2)CC1	none (no result: TexasRed fluor, TRb-SRC2 inh, GoLoco inh red)
COc1cc2c(cc1OC)-c1c(OC)c(OC)cc3c1[C@H](C2)N(C)CC3	Coupling enz -34
COC(=O)C1=C(C)OC(N)=C(C#N)C12C(=O)Nc1ccccc12 (stereo not given)	none
COC(=O)C1C=C2c3cccc4[nH]cc(c34)CC2N(C)C1 (stereo not given)	Coupling enz -34
COC(=O)c1c(C(F)F)nc(C(F)(F)F)c(C2=NCCS2)c1CC(C)C	none (no result: Coupling enz, GoLoco inh red)
COc1ccc(CCNCc2ccc(C)s2)cc1OC	none
CCCCC/C=C\C/C=C\C/C=C\C/C=C\CCCC(=O)N(Cc1ccc(O)c(Cl)c1)Cc1ccc(O)c(Cl)c1	GoLoco inh red 40µM
COc1cc(N2CCOCC2)ccc1/C=C1\C(=O)NC(=O)N(Cc2cccs2)C1=O	none
COc1ccc(CCNCc2sccc2C)cc1OC	GoLoco inh red 25µM
C/C(=N\Nc1ccccc1)c1c(O)n(Cc2ccccc2)c(=O)[nH]c1=O	TexasRed fluor 0.071µM[quencher]
COC[C@H]1OC(=O)c2coc3c2[C@@]1(C)C1=C(C3=O)[C@@H]2CCC(=O)[C@@]2(C)C[C@H]1OC(C)=O	TexasRed fluor 45µM[fluorescent], TRb-SRC2 inh 35µM (no result: Coupling enz)
COc1cccc2c1C(=O)c1c(O)c3c(c(O)c1C2=O)C[C@](O)(/C(C)=N\O)C[C@@H]3O[C@H]1C[C@H](N)[C@@H](O)[C@H](C)O1	GoLoco inh red 0.63µM (no result: TexasRed fluor, Coupling enz, TRb-SRC2 inh)
O=c1oc2ccccc2c(O)c1C(CC(O)c1ccc(-c2ccc(Br)cc2)cc1)c1ccccc1 (stereo not given)	TRb-SRC2 inh inconclusive (no result: Coupling enz, GoLoco inh red)
